Hits are enriched below; roughly 2.8% of the tested compounds scored in any of these assays.
RGS4 inhibitor: blocks human RGS4-accelerated GTP hydrolysis; P49798; Potency, µM (doses to about 114 µM), for inactives: top-dose activity change, negative = inhibition, usual class: inhibitors; 0.039% of 390,000 active; Transcreener GDP fluorescence polarization, RGS4-accelerated GTP hydrolysis; active = well fitted inhibition curve with a large enough effect; inconclusive = small, poorly fitted or top-dose-only effect; inactive = no such curve, though single readings can be large or run the other way; note: potency is the fitted concentration of half-maximal effect; % is set by controls: 0 for no effect and ±100 for the full control effect; nearly all actives have a fitted effect of over 75% in size
Target sequence (P49798 whole entry, looked up): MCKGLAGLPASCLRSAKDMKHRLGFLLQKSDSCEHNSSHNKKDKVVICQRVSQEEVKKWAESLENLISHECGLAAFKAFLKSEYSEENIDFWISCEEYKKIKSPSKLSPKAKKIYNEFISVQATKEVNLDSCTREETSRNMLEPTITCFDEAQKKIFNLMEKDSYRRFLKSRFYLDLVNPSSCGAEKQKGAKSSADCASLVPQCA
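MLSMR compounds (23 nl, pin-transferred) preincubated 10 min at room temperature with a 500nM (2x) first reagent, then RGS4 at 900nM (2x) plus Transcreener GDP mix added; fluorescence polarization (620/688 nm) read before and after 90 min at 30 °C.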
PI4K2A inh: inhibitors of human PI4K2A | 0.13% of 420,000 active | AID 1346378 | activity change, negative = inhibition, % at 76.9 µM | purified PI4K2A, ADP-Glo luminescence, 1 h; hits give low values; in the data active = activity change below about -50%; inconclusive = mostly about -30% to -49%;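 note: -100% = wells without enzyme as full effect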
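Compounds are screened against recombinant PI4K2A using PI as substrate and ATP, the latter dispensed at 300 microM. Reactions run one hour at ambient temperature before ADP-Glo detection; full inhibition defined by wells lacking enzyme.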
D3 ag: D3 dopamine receptor (human) agonism. AID 652048. P35462. 0.58% of 410,000 active. D3R DiscoveRx beta-arrestin cells, luminescence, 90 min. max activation, %; in the data active = max activation above about 30%; note: 0% is about no effect
Target sequence (P35462 whole entry, looked up): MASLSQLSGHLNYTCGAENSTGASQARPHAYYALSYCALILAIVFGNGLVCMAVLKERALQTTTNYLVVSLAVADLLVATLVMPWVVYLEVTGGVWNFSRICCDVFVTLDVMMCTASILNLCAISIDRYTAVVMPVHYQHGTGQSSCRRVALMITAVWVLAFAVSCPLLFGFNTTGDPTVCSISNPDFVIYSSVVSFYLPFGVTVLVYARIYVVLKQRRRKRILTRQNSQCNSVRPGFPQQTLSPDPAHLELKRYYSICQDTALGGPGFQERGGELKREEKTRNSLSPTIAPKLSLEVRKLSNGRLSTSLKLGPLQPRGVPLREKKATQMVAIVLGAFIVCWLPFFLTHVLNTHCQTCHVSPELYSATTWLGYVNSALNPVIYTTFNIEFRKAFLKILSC
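Agonist-mode cell screen: cells plated at 1500/well and incubated overnight at 37 °C, then exposed to library compounds for 90 min at 37 °C. Detection reagent was added for 30–60 min at room temperature, and luminescence was read.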
pAkt inh: blocks phosphorylation of Akt | Neuro2A IGF-stimulated pAkt S473 HTRF, 20 min; hits give low values | activity change, % for hits at 50 µM | 0.32% of 360,000 active | AID 651550; in the data active = activity change below about -80%; inconclusive = mostly about -51% to -80%; note: % is set by controls: 0 for no effect and ±100 for the full control effect
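Neuro2A cells in DMEM with 0.5% FBS, overnight at 37 deg C, given compound at single 50 µM final, then IGF (6 nM final) for 20 min at 37 deg C. Lysed; phospho-Akt Ser473 by HTRF after 24 h, 665/615 ratio.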
DRD3 antagonist: D3 dopamine receptor (human) antagonism; 2.5% of 360,000 active; AID 652054; D3R cells, DiscoveRx beta-arrestin luminescence, antagonist mode; hits give low values; max response, negative = inhibition, %; in the data active = max response below about -50%; inconclusive = no clear call, values can overlap the other calls; note: % is set by controls: 0 for no effect and ±100 for the full control effect
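Cells expressing the human receptor were seeded at 1500 cells/well, incubated overnight at 37 degrees C in 5% CO2, then exposed to library compounds with dopamine controls for 90 minutes at 37 degrees C before luminescent detection.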
LDHA inh: LDHA (human) enzyme inhibition. P00338. purified LDHA, NADH/diaphorase-resazurin fluorescence; hits give low values. activity change, % (values are at about 110 or 230 µM). 0.15% of 480,000 active. AID 1347041; in the data active = activity change below about -30%; inconclusive = mostly about -25% to -30%;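 note: plate controls were DMSO wells for no effect and wells without enzyme for full effect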
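Human LDH5 (2 nM) was incubated with 0.06 mM NADH and 0.2 mM pyruvate for 5 min at room temperature in Tris pH 7.4. Remaining NADH was coupled through diaphorase/resazurin, and resorufin fluorescence was read at 0 and 20 min.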
The depositor's hits bear a star; i = inactive; ? = inconclusive; · = not tested or not shown; ! = repeats disagree; [ ] = another dose, or the depositor's remark.

SMILES	RGS4 inhibitor	PI4K2A inh	D3 ag	pAkt inh	DRD3 antagonist	LDHA inh
CC(C)OC(=O)c1ccc(NCc2cc(O)ccc2O)cc1	-39.7%	12.8	-2.5	i	?	34.8
O=C(Cc1c[nH]c2ccccc12)NC1CCN(CC2CCCC2)CC1	·	·	·	·	·	-6.8
CC(=O)Nc1ccc(SCC(=O)N(C)C2CCS(=O)(=O)C2)cc1 (centres undefined)	-38.8%	-9.9	-11.7	i	-59.2*	-0.8
CC(C)(CNCc1ccccc1)NS(=O)(=O)c1ccc(Cl)cc1	-17.5%	1.4	-9.8	i	-56.7*	-0.5
O=C(N/N=C\C=C\c1ccc([N+](=O)[O-])o1)c1cccs1	-20.4%	0.9	-5.5	i	-25.0	-30.1*
Cc1nc(SCC(=O)Nc2ccccc2)c2oc3ccccc3c2n1	48.5%	-0.1	5.8	-115.5%*	?	-2.6
Cc1cc(NC(=O)CSc2nnc(COc3ccccc3)o2)no1	-4.6%	2.9	-6.3	-127.1%*	17.1	1.6
CN(/N=C/c1cc([N+](=O)[O-])ccc1O)c1ccccc1	-39.9%	-1.4	-4.9	i	-20.4	1.0
CCN(CC)S(=O)(=O)c1cccc(-c2n[nH]c(=S)n2/N=C/c2ccc(Br)cc2)c1	-52.5%	1.5	-5.2	i	-54.4*	-9.7
CCOc1ccccc1N1CCN(CC(=O)Nc2c(Cl)cccc2Cl)CC1	·	·	·	·	·	0.8
Cn1cnc2c1c(=O)n(Cc1cccc(F)c1)c(=O)n2C	11.2%	-0.4	-3.6	i	20.8	-1.1
Cc1ccc(-n2c(SCC(=O)Nc3ccccc3-c3ccccc3)nnc2-c2ccccc2)cc1	·	0.7	·	·	·	·
CCn1c(CNc2ccccc2Cl)nnc1SCCN1CCCCC1	6.0%	1.8	-6.7	i	-59.7*	-7.0
COc1ccccc1NC1=Nc2cccc3cccc1c23	-13.8%	-4.4	-15.7	i	-20.0	-1.7
O=C(CSc1ncc(-c2ccccc2)n1C1CCCC1)N1CCc2ccccc21	-25.6%	3.5	-35.5	i	-84.7*	-2.5
COc1cc2c(cc1OC)CN(Cc1cc(=O)c(OCc3ccc(Cl)cc3Cl)co1)CC2	·	·	·	·	·	-6.9
Cc1ccn2c(Nc3ccccc3)c(-c3ccccn3)nc2c1	-20.1%	-3.2	-26.1	i	-73.8*	9.4
O=C(CCN1CCc2ccccc2C1)Nc1ccc(F)cc1	17.2%	7.0	-3.8	i	-66.2*	-1.5
CC(=O)c1c(C)[nH]c(C(=O)OCC(=O)NCC(C)C)c1C	-16.3%	6.6	2.8	i	9.8	-3.3
COc1ccc(CNC(=O)c2cc3cc(C)ccc3[nH]2)cc1	·	·	·	·	·	2.6
Cc1ccc2c(CCNC(=O)CNC(=O)c3ccccc3)c[nH]c2c1	·	·	·	·	·	2.5
COc1ccc(N2CC(C(=O)N/N=C/c3cc([N+](=O)[O-])ccc3O)CC2=O)cc1 (centres undefined)	-20.8%	4.8	-1.6	i	-52.2*	11.6
Cc1cccc2sc(NNC(=O)c3cc(-c4cccs4)nc4ccccc34)nc12	-1.9%	-6.0	46.1*	i	126.4	0.3
O=C1CC(c2ccccc2)CC(=O)C1Sc1ccc(Cl)cc1 (centres undefined)	-34.0%	-2.4	-13.8	i	-53.4*	-4.8
CC(C)n1ncc2cc(C(=O)NCc3ccccc3OC(F)(F)F)cnc21	·	·	·	·	·	0.2
SMILES	RGS4 inhibitor	PI4K2A inh	D3 ag	pAkt inh	DRD3 antagonist	LDHA inh
Cc1ccc(NC(=O)NCc2nc(-c3ccccc3C)oc2C)cc1F	·	·	·	·	·	7.6
COc1ccc2cc(C(=O)N(Cc3ccc(C)o3)C3CC3)[nH]c2c1	·	·	·	·	·	3.6
COc1cc(NC(=O)CCN2CCN(C/C=C/c3ccccc3)CC2)cc(OC)c1	9.1%	0.1	2.6	i	-58.6*	2.1
O=C(NCCCN1CCN(c2ccccc2F)CC1)C1CCN(S(=O)(=O)c2cccs2)CC1	-4.7%	2.6	0.0	i	?	-9.0
O=C(COC(=O)C1CCN(S(=O)(=O)c2cccs2)CC1)NCc1ccc(F)cc1	14.0%	-0.3	-7.8	i	-20.4	-16.9
CCCS(=O)(=O)N1CCCC(C(=O)NCCCN2CCN(c3ccccc3F)CC2)C1 (centres undefined)	-9.2%	0.1	30.7*	i	-53.3*	-1.6
COc1ccc(C(=O)O/N=C(\C)c2ccccc2)cc1	15.1%	-95.1*	-18.9	i	23.5	-1.9
Cn1nc(C(F)(F)F)c(C#N)c1N1CCN(c2ccccc2F)CC1	28.2%	5.3	0.8	-107.0%*	-6.3	-0.3
COc1cc(/C=C/c2ccc3ccccc3n2)cc(OC)c1O	·	·	·	·	·	20.7
Cc1ccc(C2C3=C(CCCC3=O)Nc3[nH]c(=S)[nH]c(=O)c32)cc1 (centres undefined)	?	-2.2	-46.4	i	?	-1.5
O=C(NCc1ccncc1)c1cc(-c2ccco2)nc2ccccc12	·	·	·	·	·	11.4
COC(=O)Cn1c(=O)c2c3c(sc2n(Cc2ccccc2)c1=O)CCC3	·	·	·	·	·	-13.8
COc1cc(/C=C(\CC(=O)O)c2nc3ccccc3s2)ccc1OCC(=O)Nc1ccccc1F	-42.2%	-3.5	5.0	i	45.1	-34.7*
Cc1c(NC(=O)CC(O)(C(F)(F)F)C(F)(F)F)c(=O)n(-c2ccccc2)n1C	31.5%	2.4	2.5	i	-12.7	-1.0
Cc1ccccc1COC(=O)c1nn(Cc2ccccc2)c(=O)c2ccccc12	·	·	·	·	·	-5.3
c1ccc2c(c1)CCc1ccccc1C2=C1CCNCC1	-19.0%	-2.8	-13.6	i	-85.1*	-4.1
CC(=O)Nc1ccc(NC(=O)c2cc(C3CC3)nc3ccccc23)cc1	·	·	·	·	·	-4.5
Cc1cc(C)cc(-c2nc3cc(NC(=O)c4ccc5c(c4)OCO5)ccc3o2)c1	·	·	·	·	·	-5.7
Cc1nc2ccccc2n1Cc1ccc(Br)cc1	-1.7%	-0.7	-1.8	i	10.6	-9.5
CCCN(Cc1ccc(OCC)cc1)Cc1cc(=O)n2ccc(C)cc2n1	·	·	·	·	·	2.8
O=c1c2ccccc2nc2sc(Nc3cccc(N4CCNCC4)c3)nn12	·	·	·	·	·	0.0
CCCN1CCN(CCNC(=O)Nc2ccccc2Cl)CC1	8.7%	2.3	-18.4	i	-76.5*	-2.0

Screening data deposited in PubChem BioAssay by National Center for Advancing Translational Sciences (NCATS).
